Experimental data: PubChem BioAssay AID485313 (National Center for Advancing Translational Sciences (NCATS), 2010)
About 7,600 (2.4%) of roughly 320,000 compounds were called active. A call without a number means that no potency is given here. Another 3% or so got no clear call; they are omitted. The sample holds actives, similar compounds and a random draw of the others, so the mix is not that of the screen. Calls follow the shape of the dose curve; as a rule, active = well fitted activation curve with a large enough effect; inconclusive = small, poorly fitted or top-dose-only effect; inactive = no such curve, though single readings can be large or run the other way.

test: qHTS Assay for NPC1 Promoter Activators; settings: Huh7 NPC1 promoter luciferase reporter, 24 h; series mostly up to 9.22 µM; also: nearly all actives have a fitted effect of over 60% in size;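 as to activation: reporter is driven by a mutant NPC1 promoter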
Outline: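 Stably transfected Huh7 (NPC1 promoter→luciferase), 1500 cells/well in Opti-MEM + 10% FBS, 2 h settle, then compound 24 h at 37 °C. Luminescence after 10 min with Amplite reagent.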
Potency is read from the fitted curve at half-maximal effect.

| Structure (SMILES) | Potency |
| --- | --- |
| CCOC(=O)CSc1nnc(CNc2nc(-c3ccccc3)cs2)n1C | inactive |
| COc1cc(SC)ccc1C(=O)Nc1cc(C)ccn1 | 3.16 µM (active) |
| COc1ccccc1N1CCN(C(=O)C2Cc3ccccc3CN2C(=O)c2ccco2)CC1 (stereo not given) | inactive |
| CC(=O)c1ccc(N2Cc3ccccc3C2)cc1 | 2.51 µM (active) |
| O=C(NCCC1=CCCCC1)c1ccc(Cl)c([N+](=O)[O-])c1 | inactive |
| CSc1ncccc1C(=O)Nc1nc2ccc(F)cc2s1 | 0.126 µM (active) |
| CCOC(=O)Cc1csc(SCC(=O)Nc2ccc(C)cc2F)n1 | inactive |
| O=C(CSc1nc2ccccc2c(=O)n1-c1ccc(F)cc1)NC1CC1 | inactive |
| CN1CCN(S(=O)(=O)c2cccc(C(=O)Nc3sccc3C#N)c2)CC1 | inactive |
| CC1CCN(C(=O)CCNC(=O)c2ccccc2)CC1 | inactive |
| Cc1nc(C)c(C(=O)Nc2ccc(C)c(F)c2)o1 | inactive |
| Brc1ccc(CN2CC[C@H]3C=CCc4cccc(c43)C2)cc1 | inactive |
| COCc1c(C(=O)OCC(=O)Nc2ccc(OC(F)F)cc2)oc2ccccc12 | inactive |
| CN(C)CCN=c1cc(-c2ccccc2)oc2ccc(Cl)cc12 | 2.82 µM (active) |
| COc1ccc(/C=N/Nc2cc(N3CCOCC3)nc(C)n2)c(OC)c1 | inactive |
| CC(C)CN(Cc1c(O)ccc2c(=O)c(-c3ccccc3)coc12)CC(C)C | inactive |
| CCn1nc(C(=O)NNC(=O)C2CSC3(C)CCC(=O)N23)c2ccccc2c1=O (stereo not given) | inactive |
| CCC(=O)c1ccc(OCC(=O)OCC(=O)N2CCc3ccccc3C2)cc1 | inactive |
| COc1ccc2cc(C(=O)O)n(CC(=O)c3ccccc3)c2c1 | inactive |
| CCCN(CC(=O)NC(=O)NC1CCCCC1)CC(=O)Nc1cc(Cl)ccc1Cl | inactive |
| O=C(/C=C/c1ccccc1)Nc1nnc(SCC(=O)c2ccc3ccccc3c2)s1 | inactive |
| COC(=O)Cc1ccc(OCC(=O)NC2CCCC2)cc1 | inactive |

| Structure (SMILES) | Potency |
| --- | --- |
| O=C(Nc1ccc([N+](=O)[O-])cc1)OCCc1ccccn1 | 3.55 µM (active) |
| O=C(/C=C/NCc1ccc(F)cc1)c1ccccc1 | inactive |
| CC(=O)Nc1ccc(NC(=S)NC(=O)/C=C/c2ccccc2)cc1 | inactive |
| CC1CCCC(NC(=O)c2cc(S(=O)(=O)N3CCCCC3)ccc2Cl)C1C (stereo not given) | inactive |
| COc1cc(C(=O)OCC(=O)NC23CC4CC(CC(C4)C2)C3)cc(OC)c1OC | inactive |
| COc1ccc(NC(=S)N2CCCC(CO)C2)c(OC)c1 (stereo not given) | inactive |
| COc1ccc(-c2noc(-c3ccc(C)cc3)n2)cc1 | 2 µM (active) |
| C=CCn1c(C)cc(C(=O)CN2C(=O)c3ccccc3C2=O)c1C | 0.316 µM (active) |
| COc1ccc(NS(=O)(=O)c2cccc(C(=O)NCCc3ccc(S(N)(=O)=O)cc3)c2)cc1 | inactive |
| Cc1nc2ccc(NC(=O)C3CCCCC3)cc2s1 | inactive |
| O=C(COC(=O)c1ccccc1Br)Nc1nnc(-c2ccccc2)o1 | inactive |
| O=C(NCCC1=CCCCC1)c1ccc(-n2cncn2)cc1 | 3.55 µM (active) |
| O=C(Nc1ccon1)c1cccc(Cl)c1 | inactive |
| Cc1ccc(C(=O)/C=C/Nc2ccc(S(=O)(=O)Nc3onc(C)c3C)cc2)cc1 | inactive |
| CCOC(=O)c1sc(NC(=O)COc2ncnc3ccccc23)c(C(=O)OCC)c1C | inactive |
| C/C(=N\NC(=O)OC(C)(C)C)c1ccc[nH]1 | 2.82 µM (active) |
| COc1ccc(N(Cc2ccccc2)S(=O)(=O)c2cccc(C(=O)O)c2)cc1 | inactive |
| COc1ccc(NC(=O)Nc2ccc3nsnc3c2)cc1 | 1.78 µM (active) |
| O=C(Nc1ccccc1-c1nc2ccccc2[nH]c1=O)c1cccs1 | inactive |
| c1cnc(N2CCN(c3ccc4ccccc4n3)CC2)nc1 | 1.41 µM (active) |
| CCOc1ccc(NC(=O)CN(C)C(=O)Cc2sc(C)nc2-c2ccc(F)cc2)cc1OCC | inactive |
| CS(=O)(=O)N1CCc2nc(-c3ccccc3)sc2C1 | 2.51 µM (active) |

| Structure (SMILES) | Potency |
| --- | --- |
| CCCc1nc2ccccc2c(=O)n1NC(=O)c1c(O)c2ccccc2[nH]c1=O | inactive |
| CCCc1cc(-c2nc(-c3ccc(C)cc3)cs2)ccn1 | inactive |
| CCCCN(C(=O)C1=NN(c2cc(C)ccc2C)C(=O)CC1)c1c(N)n(CCC)c(=O)[nH]c1=O | inactive |
| COc1ccccc1C(=O)NCC(=O)NCCSc1ccc(Br)cc1 | inactive |
| CN(C)/C=C/C(=O)c1ccccc1F | inactive |
| COc1ccc(-c2cn3ccc(C)cc3n2)cc1 | 0.112 µM (active) |
| O=C(NCC1CCCO1)c1ccc(S(=O)(=O)Nc2ccc(F)cc2)cc1 (stereo not given) | inactive |
| Cc1c(O)c(C)c2c(c1O)C(=O)C[C@@H](c1ccccc1)O2 | inactive |
| COc1cccc(-c2nc3cc(C)ccc3o2)c1 | 3.16 µM (active) |
| O=C(NC1=NCCS1)[C@H](Cc1ccccc1)N1C(=O)c2ccccc2C1=O | inactive |
| CC1CCCN(C(=O)c2cc(-c3ccco3)nc3ccccc23)C1 (stereo not given) | inactive |
| CCCCSc1nnc(-c2ccc(NC(=O)CC)cc2)n1C | inactive |
| Cc1ccc(-n2cc3ccc([N+](=O)[O-])cc3n2)cc1 | 0.794 µM (active) |
| Cn1c(=O)c(C(=O)Nc2ncccn2)c(O)c2ccccc21 | 2.82 µM (active) |
| O=[N+]([O-])c1cc(S(=O)(=O)NCCc2ccccn2)ccc1Cl | inactive |
| COc1ccc(/C=N/Nc2nc3ccccc3o2)cc1OC | 2 µM (active) |
| O=C(Nc1ccon1)c1sc2ccccc2c1Cl | 3.98 µM (active) |
| CC(=O)c1c(C)[nH]c(C(=O)OCC(=O)Nc2c(C)n(C)n(-c3ccccc3)c2=O)c1C | inactive |
| Cc1ccc(-c2noc(CSc3nnc(-c4ccncc4)n3-c3ccc(F)cc3)n2)cc1 | inactive |
| Cc1c(NC(=O)CSc2nnc(-c3cccnc3)n2N)c(=O)n(-c2ccccc2)n1C | inactive |
| O=S(=O)(c1cccs1)N1CCN(CCOc2ccccc2)CC1 | inactive |
| CC(NCC(=O)Nc1ccccc1C(=O)NC1CC1)c1ccccc1Cl (stereo not given) | inactive |

| Structure (SMILES) | Potency |
| --- | --- |
| CCCC(=O)Nc1ccc2c(c1)nc(CCNC(=O)c1ccco1)n2C | inactive |
| O=C(NNC(=O)c1ccc(-n2cncn2)c([N+](=O)[O-])c1)c1ccccc1 | inactive |
| COCCN(C(=O)CSCc1ccc(C)cc1)c1c(N)n(CC(C)C)c(=O)[nH]c1=O | inactive |
| Cc1ccccc1CSCC(=O)NC(=O)NC(C)(C)C | inactive |
| Cc1cc(N2CCOCC2)nc(-c2ccc(Br)cc2)n1 | inactive |
| CCN1C(=O)C(=O)N(CC(=O)Nc2cc(C)ccc2C)C1=O | inactive |
| COc1ccc(OC)c(-c2csc(NC(=O)COC(=O)C3CC3)n2)c1 | inactive |
| COc1ccc(-c2cc3ncccc3cn2)cc1 | 2.24 µM (active) |
| COc1ccc(CNC(=O)c2cc(=O)c3c(C)cc(C)cc3o2)cc1 | inactive |
| CCOc1cccc(/C(O)=C2/C(=O)C(=O)N(CCOC)C2c2ccncc2)c1 (stereo not given) | inactive |
| O=C(COC(=O)c1cc(S(=O)(=O)N2CCOCC2)ccc1Cl)NCCc1ccccc1 | inactive |
| O=S(=O)(Nc1ccc(Cl)cn1)c1cnc(Cl)c(Br)c1 | inactive |
| O=C(C1CC(=O)N(C2CCCC2)C1)N1CCN(c2cccc(C(F)(F)F)c2)CC1 (stereo not given) | inactive |
| CC(=O)c1ccc(N2CCN(C(=O)CCc3ccccc3)CC2)cc1 | inactive |
| CC(=O)c1cccc(S(=O)(=O)N2CCC(n3nnc4cc(F)ccc43)CC2)c1 | inactive |
| CCOc1ccc(OCc2cccc(C(=O)N(CC)CC)c2)cc1 | 0.251 µM (active) |
| O=C(Nc1cccnc1)c1cc(Cl)ccc1Cl | inactive |
| CCOc1ccc2nc(NC(=O)c3cc([N+](=O)[O-])ccc3N3CCOCC3)sc2c1 | inactive |
| O=c1oc2ccc(C#CC3(O)CCCCC3)cc2cc1-n1cc(-c2ccsc2)nn1 | inactive |
| Cc1ccccc1-c1cc(C(=O)NCc2cccs2)n(CC2CC(c3cccnc3)=NO2)n1 (stereo not given) | inactive |
| COc1ccc([C@H]2CC(=O)C=C(c3ccc(OC(F)(F)F)cc3)C2)cc1OC | inactive |
| Nc1ccn(CC(=O)N2CCN(c3ccccn3)CC2)c(=O)n1 | inactive |

| Structure (SMILES) | Potency |
| --- | --- |
| CCCn1c(CCNc2nc(-c3ccc(OC)cc3)cs2)nc2ccccc21 | inactive |
| Cc1ccc(S(=O)(=O)Nc2nc(C)cc(N/N=C/c3ccc(O)cc3)n2)cc1 | inactive |
| N#Cc1nc(Cc2ccccc2)oc1NCCc1ccccc1 | 3.16 µM (active) |
| COCCCNC(=O)COc1cc(C)c(Cl)c(C)c1 | inactive |
| O=C(N/N=C/c1ccco1)c1csc2c1CCCC2 | inactive |
| O=[N+]([O-])c1cccc(/C=N/Nc2ncc(Br)cn2)c1 | 2.82 µM (active) |
| COc1ccc(N2C(=O)CCC(C(=O)Nc3ccccn3)C2c2ccc(OC)c(OC)c2)cc1 (stereo not given) | inactive |
| O=[N+]([O-])c1ccc2oc(-c3cccc(O)c3)nc2c1 | inactive |
| CC(C)N(C(=O)CSc1nnc(NC2CC2)s1)c1ccccc1 | inactive |
| CSCCC(NC(=O)COc1ccccc1)C(=O)N(C)CC(=O)Nc1ccc(C)cc1 (stereo not given) | inactive |
| Cc1ccc(S(=O)(=O)N2CCN(c3ncnc4ccccc34)CC2)cc1 | inactive |
| O=C(COC(=O)c1ccc(O)cc1O)NNC(=O)c1cccs1 | inactive |
| O=C(CCc1ccccc1)Nc1cccc(-c2nnc(-c3ccco3)o2)c1 | inactive |
| CC(C)(C)C(=O)OCc1nc(-c2ccc(O)c(O)c2)cs1 | inactive |
| Cc1ccc(/C=C/C(=O)OCC(=O)NCc2ccc(Cl)cc2)o1 | inactive |
| CCN(CC)S(=O)(=O)c1ccc(OC)c(NC(=O)CCc2c(C)noc2C)c1 | inactive |
| CC(C)(C)OC(=O)N[C@H](C(=O)OC(C)(C)C)c1ccc(Br)cc1 | inactive |
| CN(CCC1CCOCC1)Cc1cn[nH]c1-c1ccc(-c2ccccc2)cc1 | inactive |
| NS(=O)(=O)c1ccc2nc(NC(=O)CS(=O)(=O)c3ccc(F)cc3)sc2c1 | inactive |
| CC(Sc1nnc(-c2cccs2)n1C1CC1)C(=O)NCC1CCCO1 (stereo not given) | inactive |
| Brc1ccc(-c2csc(N/N=C/c3ccc4c(c3)OCO4)n2)cc1 | inactive |
| Cc1ccc(NC(=O)CN(C)C(=O)c2cccc(S(=O)(=O)N3CCCC3)c2)cc1 | inactive |
